JMJD2A Tudor inh: inhibitors of human JMJD2A Tudor domain; O75164; AlphaScreen JMJD2A-Tudor / H3K4me3 peptide binding; Potency, µM (doses to about 114 µM), for inactives: at the top dose activity change, negative = inhibition, actives largely listed as inhibitors; hit rate 4.4% among 390,000; AID 504339; further: potency means the concentration at half of the fitted maximal effect; on the % scale 0 is the no-effect control and ±100 the full control effect; nearly all actives have a fitted effect of over 50% in size
HP1b binding inh: blocks HP1-beta chromodomain binding to methylated histone tails; P83916; Potency, µM (top dose mostly 114 µM), for the others: at the top dose activity change, negative = inhibition, hits mostly inhibitors; AID 540317; hit rate 0.56% among 390,000; AlphaScreen HP1-beta / biotin-H3K9me3 peptide binding; further: potency means the concentration at half of the fitted maximal effect; nearly all actives have a fitted effect of over 70% in size
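HP1-beta protein (50 nM final) preincubated 30 min at room temperature with biotinylated H3(1-18)K9me3 peptide (50 nM) in PBS pH 7.4, 0.01% Tween-20, then compound added for 30 min. AlphaScreen streptavidin donor/nickel chelate acceptor beads (10 ug/mL final), 30 min dark, luminescence read.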
G9a inh: blocks human histone lysine methyltransferase G9a. Q96KQ7. G9a H3K9 monomethylation, AlphaScreen, 2 h. Potency, µM (doses to about 102 µM), for the others: top-dose activity, negative = inhibition, most hits filed as inhibitors. hit rate 8.8% among 350,000; further: potency means the concentration at half of the fitted maximal effect; on the % scale 0 is the no-effect control and ±100 the full control effect; nearly all actives have a fitted effect of over 75% in size
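Quantitative HTS format: methyltransferase activity on a biotin-tagged H3K9 peptide is measured by AlphaScreen, using a rabbit anti-monomethyl-H3K9 antibody with streptavidin donor and anti-IgG acceptor beads. Final levels are 20 nM enzyme, 500 nM peptide, 20 uM SAM; 2 h RT.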
Six1-Eya2 blk: blocks human Six1 binding to Eya2. activity change, % (concentration not given with the values). hit rate 0.56% among 360,000. AlphaScreen GST-Six1/His-Eya2 binding, biochemical; hits give low values. Q15475+O00167; in the data active means activity change below about -65%; inconclusive means mostly about -30% to -63%; further: on the % scale 0 is the no-effect control and ±100 the full control effect
Target sequence (O00167 whole entry, looked up): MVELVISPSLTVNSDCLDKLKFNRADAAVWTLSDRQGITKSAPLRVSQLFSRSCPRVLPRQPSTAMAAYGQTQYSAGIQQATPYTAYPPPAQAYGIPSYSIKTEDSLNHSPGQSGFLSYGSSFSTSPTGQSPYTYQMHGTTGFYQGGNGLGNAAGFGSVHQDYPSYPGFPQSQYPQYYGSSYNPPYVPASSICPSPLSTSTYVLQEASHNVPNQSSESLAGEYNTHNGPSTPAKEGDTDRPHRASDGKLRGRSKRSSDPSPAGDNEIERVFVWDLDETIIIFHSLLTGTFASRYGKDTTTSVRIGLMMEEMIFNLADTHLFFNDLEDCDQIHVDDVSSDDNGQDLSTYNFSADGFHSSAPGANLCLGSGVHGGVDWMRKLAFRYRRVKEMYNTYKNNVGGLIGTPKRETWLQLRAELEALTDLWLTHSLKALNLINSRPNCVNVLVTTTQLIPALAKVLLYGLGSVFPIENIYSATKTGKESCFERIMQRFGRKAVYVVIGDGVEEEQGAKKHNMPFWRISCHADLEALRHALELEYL
Target sequence (Q15475 whole entry, looked up): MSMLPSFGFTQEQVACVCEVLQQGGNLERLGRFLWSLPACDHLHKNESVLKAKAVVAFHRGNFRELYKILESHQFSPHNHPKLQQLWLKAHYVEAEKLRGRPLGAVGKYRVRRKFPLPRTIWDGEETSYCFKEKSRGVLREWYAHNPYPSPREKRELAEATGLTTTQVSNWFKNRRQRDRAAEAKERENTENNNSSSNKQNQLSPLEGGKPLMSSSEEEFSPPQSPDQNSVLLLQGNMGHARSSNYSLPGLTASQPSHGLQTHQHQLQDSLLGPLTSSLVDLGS
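Homogeneous AlphaScreen proximity assay pairing GST-Six1 with His-tagged Eya2 (added as 5X mix: 250 nM and 500 nM) in 50 mM Tris pH 8.0, 300 mM NaCl, 1 mM TCEP. Glutathione donor and nickel acceptor beads; 1 h, 37 °C, dark.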
CtBP-E1A blk: inhibitors of CtBP/E1A interaction. AlphaScreen GST-E1A/His-CtBP binding, 1536-well; hits give low values. activity change, % (concentration not given with the values). AID 651724. hit rate 0.49% among 340,000; in the data active means activity change below about -65%; inconclusive means mostly about -30% to -63%; further: on the % scale 0 is the no-effect control and ±100 the full control effect
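In 5 uL wells, 23 nL compound meets equimolar GST-E1A and His-CtBP (5X stock 125 nM each) for 2 h, 37 °C. Beads (5X, 50 ug/mL) then 1 h, 37 °C, dark.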
BAZ2B inh: inhibitors of human BAZ2B bromodomain. Q9UIF8. AlphaScreen BAZ2B-H3K14Ac peptide displacement. Potency, µM (series often up to 114 µM), for the others: at the top dose activity change, negative = inhibition, most hits filed as inhibitors. hit rate 4.4% among 360,000; further: potency means the concentration at half of the fitted maximal effect; on the % scale 0 is the no-effect control and ±100 the full control effect; nearly all actives have a fitted effect of over 60% in size
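BAZ2B 50 nM plus b-H3(5-23)K14Ac 50 nM, PBS pH 7.4/0.01% Tween-20, 30 min RT; compound added (max 110 uM), 30 min RT; streptavidin donor/Ni-chelate acceptor beads 10 ug/mL final, 20 min dark; AlphaScreen read.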
* hit, by the source's call; ? = inconclusive; / = no result given; [ ] = dose if it differs, or a comment. A selection: hits, their analogues and other compounds. The true share with any hit is near 10%. Unless noted, the call rests on the fitted dose curve; in most records, active means well fitted inhibition curve with a large enough effect; inconclusive means small, poorly fitted or top-dose-only effect; inactive means no such curve, though single readings can be large or run the other way.

SMILES	JMJD2A Tudor inh	HP1b binding inh	G9a inh	Six1-Eya2 blk	CtBP-E1A blk	BAZ2B inh
Cc1ccc(S(=O)(=O)Nc2nnc(CC(C)(C)C)s2)cc1	-20.7%	-5.1%	35.5µM*	0.2	/	-21.3%
Cc1ccc(CN2CCN(/N=C/c3cc(Br)ccc3F)CC2)cc1	?	-1.0%	56.2µM*	-23.0	-17.8	50.1µM*
Cc1ccc(-c2nc(S(=O)(=O)c3ccc(C)cc3)c(N3CCCCC3)o2)cc1	-29.1%	-13.6%	15.8µM*	/	/	?
COc1ccccc1NS(=O)(=O)c1cc(NC(=O)CNC(=O)c2ccccc2)ccc1C	-22.3%[57.1 µM]	13.6%	3.1%[59 µM]	?	?	-7.9%
Cc1ccc(S(=O)(=O)Nc2nc3n(n2)C(c2ccc(Cl)cc2)C=C(c2ccccc2)N3)cc1 (stereo not drawn)	-5.3%	38.4%	-36.0%[59 µM]	/	/	-30.4%
Cn1c(SCC(=O)c2ccccc2)nnc1-c1ccncc1	-20.4%	32.4%	20.4%[59 µM]	1.6	3.2	1.7%
COc1cc2c(cc1OC)C1C(=O)c3c(O)cc4c(c3OC1CO2)C=CC(C)(C)O4 (stereo not drawn)	/	/	-39.2%[2.33 µM]	/	/	/
COc1cccc(CNC(=O)Cn2ncn3nc(-c4cccs4)cc3c2=O)c1OC	-3.0%	22.6%	?	/	/	-14.6%
CON(C)S(=O)(=O)c1ccc2c(c1)N(Cc1ccc(C)cc1)C(=O)C1CCCN21 (stereo not drawn)	-17.5%	38.0%	25.1µM*	3.1	-7.4	-22.4%
Cc1cccc(N2CC(C(=O)Nc3nnc(SCC(=O)N4CCOCC4)s3)CC2=O)c1 (stereo not drawn)	-27.5%	21.5%	44.7µM*	-4.7	-20.4	-25.0%
O=C(CSc1nnnn1-c1ccc(F)cc1)c1ccc(O)c(O)c1	?	-14.3%	?	14.0	-0.5	44.7µM*
CCCN1CNc2c(c(=O)[nH]c(=S)n2CCc2cccc(OC)c2)C1	-22.4%	30.0%	/	/	/	/
COc1ccccc1OCCOc1ccc(/C=C2\C(=N)N3N=C(S(C)(=O)=O)SC3=NC2=O)cc1	22.4µM*	-14.1%	2.9%[2.33 µM]	-24.2	/	50.1µM*
C=CCSC(=S)NC1CCS(=O)(=O)C1 (stereo not drawn)	-0.7%	31.3%	50.1µM*	6.9	9.3	8.6%
CC1(C)C(c2cccs2)=[N+]([O-])C2(CCCCC/C2=N\O)N1O (stereo not drawn)	-8.3%	7.5%	-48.5%[59 µM]	16.9	-0.6	-4.4%
CCc1ccc2c(c1)-c1ccccc1S(=O)(=O)N2CC(=O)N1CCCCC1	-23.5%	-1.1%	-16.5%[59 µM]	/	/	-9.5%
COc1ccc(NC(=O)c2nc(-c3ccc(C)cc3)n3c2CCCCC3)cc1	-23.0%	26.5%	?	/	/	-27.7%
Cc1ccc(S(=O)(=O)NN2C(=O)/C(=C/c3ccc(F)cc3)SC2=S)cc1	-19.1%	11.6%	-8.2%	-1.2	7.4	-26.8%
O=C(NC(=S)N1CCN(Cc2ccccc2)CC1)c1ccco1	-22.7%	6.0%	50.1µM*	2.1	4.7	-28.0%
COc1ccc(CCC(=O)NCc2ccc3c(c2)CCN3C(=O)c2ccc(C)cc2)cc1	-23.7%	26.2%	-0.8%[59 µM]	/	/	-4.3%
COc1ccc(OC)c(NC(=O)c2cc(=O)c3c(C)cc(C)cc3o2)c1	-29.2%	30.2%	-36.4%[59 µM]	/	/	-22.3%
O=C(CSc1nc(-c2ccccc2)no1)N1CCN(c2ccccc2F)CC1	20µM*	34.8%	5.0%[59 µM]	/	/	8.5%
O=C(Nc1ccc(F)c(Cl)c1)C1Cc2ccccc2CN1S(=O)(=O)c1ccc(F)cc1 (stereo not drawn)	-12.8%	25.5%	11.2%[59 µM]	/	/	?
O=[N+]([O-])c1ccc(Cl)c(S(=O)(=O)Nc2cccc(-c3ccc(N4CCOCC4)nn3)c2)c1	-16.4%	8.9%	50.1µM*	-17.3	-7.4	-29.2%
CC1NC(=O)NC1CCCCCC(=O)NCCc1ccccc1 (stereo not drawn)	3.55µM*	?	?	4.2	10.0	0.891µM*
SMILES	JMJD2A Tudor inh	HP1b binding inh	G9a inh	Six1-Eya2 blk	CtBP-E1A blk	BAZ2B inh
CCN(CC)C(=O)CSc1nnc(-c2ccccn2)n1-c1ccc(C)c(C)c1	?	49.6%	-6.6%[59 µM]	-16.9	-14.2	44.7µM*
Cc1cccc(C(=O)NC(=S)NNC(=O)c2ccc(Cl)cc2)c1	-18.2%	-3.3%	39.8µM*	-12.1	-14.5	2.2%
[O-]/[N+](=C\c1ccccc1)c1ccccc1	-16.2%	15.9%	10.2%[0.501 µM]	7.2	9.6	11.0%
CCOc1cc(C2Nc3cccc4cccc(c34)N2)ccc1O	-33.1%	-34.5%	10µM*	-20.4	-1.7	?
Cc1ccc(CNC(=O)c2ccc3c(c2)nc2n3CCCC2)cc1	0.6%	25.5%[57 µM]	10.2%[59 µM]	/	/	1.9%
COc1ccc(CNC(=O)CCn2nc(C)c3c(C)n(-c4ccccc4)nc3c2=O)cc1OC	-5.9%	36.3%	-1.1%[59 µM]	/	/	-18.4%
O=C(NCCCN1CCOCC1)c1ccc2c(=O)n(-c3ccc(F)c(Cl)c3)c(=S)[nH]c2c1	-20.1%	2.6%	39.8µM*	-0.9	-7.1	-9.0%
CC1=NN(C(N)=S)C(=O)C1N=Nc1ccccc1[N+](=O)[O-] (stereo not drawn)	/	/	/	-0.8	-9.9	/
COc1ccc(-c2nc3ccc(NC(C)=O)cc3c(=O)n2Cc2ccccc2)cc1COc1ccc(NC(C)=O)cc1	?	18.7%	/	/	/	/
O=C(C=C1CCN(c2ncc(C(F)(F)F)cc2Cl)CC1)NNC(=O)Nc1ccccc1	-12.0%	18.9%	11.2µM*	-2.3	0.0	2.7%
C=CCNC(=S)NCc1ccccc1	-4.9%	33.4%	/	4.7	4.1	-1.4%
CCc1ccccc1NS(=O)(=O)c1ccc2[nH]cc(C(=O)N(CC)Cc3ccccc3)c(=O)c2c1	-21.2%	19.7%	?	/	/	-16.0%
COc1ccc([C@H]2[C@H](C(=O)C(C)(C)C)N3N=Cc4ccccc4C3[C@]23N=C(c2ccccc2)OC3=O)cc1 (stereo partly drawn)	-31.1%	7.0%	/	-18.7	-14.2	?
CC(C)(C)NC(=S)NCc1ccc2c(c1)OCO2	-21.8%	-0.4%	-6.2%[59 µM]	1.8	7.6	-7.0%
O=C(c1ccco1)N(c1ccccn1)c1ccccn1	1.8%	32.8%	5.4%[2.33 µM]	-0.2	0.7	-3.1%
